# Screening results (PubChem)
# TDP1 cell noCPT: qHTS for Inhibitors of human tyrosyl-DNA phosphodiesterase 1 (TDP1): qHTS in cells in absence of CPT; Potency, µM (top dose mostly 46.2 µM), usual class: inhibitors; DT40 Tdp1-/- hTDP1 cells, no CPT, ATP luminescence, 48 h; 420,000 compounds, 15% hits; note: nearly all actives have a fitted effect of over 55% in size
#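 DT40 Tdp1-/-;hTDP1 cells, no CPT (DMSO vehicle only), 400 cells/well; compounds pin-transferred; ≥48 hr, 37 °C; CellTiter-Glo 30 min RT dark, luminescence read.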
# TDP1 inh: TDP1 (human) enzyme inhibition; Q9NUW8; recombinant TDP1, AlphaScreen DNA substrate cleavage; Potency, µM (series often up to 130 µM), hits mostly inhibitors; 350,000 compounds, 0.28% hits; AID 485290; note: nearly all actives have a fitted effect of over 40% in size
# Target sequence (Q9NUW8 whole entry, looked up): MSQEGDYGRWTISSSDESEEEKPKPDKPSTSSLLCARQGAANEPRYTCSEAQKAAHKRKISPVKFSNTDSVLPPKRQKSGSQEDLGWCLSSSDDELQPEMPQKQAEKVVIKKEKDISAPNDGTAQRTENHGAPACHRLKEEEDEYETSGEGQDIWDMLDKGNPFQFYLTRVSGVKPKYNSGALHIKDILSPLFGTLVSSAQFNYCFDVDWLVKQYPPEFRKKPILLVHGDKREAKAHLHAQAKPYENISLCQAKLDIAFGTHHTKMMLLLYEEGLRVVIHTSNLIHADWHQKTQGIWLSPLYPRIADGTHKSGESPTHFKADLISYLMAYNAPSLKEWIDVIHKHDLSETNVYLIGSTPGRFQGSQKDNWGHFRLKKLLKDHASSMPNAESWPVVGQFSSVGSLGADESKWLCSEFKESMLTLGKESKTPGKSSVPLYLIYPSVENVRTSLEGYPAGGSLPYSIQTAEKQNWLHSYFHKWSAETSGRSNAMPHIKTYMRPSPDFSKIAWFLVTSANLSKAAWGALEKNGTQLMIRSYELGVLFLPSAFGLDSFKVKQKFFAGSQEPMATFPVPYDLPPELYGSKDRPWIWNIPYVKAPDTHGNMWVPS
#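 AlphaScreen read-out: signal falls as enzyme removes the 3' tyrosine-FITC from a 5'-biotinylated DNA oligo (15 nM, 5 min, RT). Enzyme was E. coli-made recombinant Tdp1 at 1 nM, exposed to compound for 15 min beforehand; beads 10 ug/ml, 10 min.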
# TDP1 cell CPT: growth inhibition of DT40 Tdp1-/-;hTDP1 cells with camptothecin (screen for TDP1 inhibitors). chicken DT40 Tdp1-/-;hTDP1 cells + 20 nM CPT, ATP luminescence, 48 h. Potency, µM (series often up to 46.2 µM), actives largely listed as inhibitors. 420,000 compounds, 12% hits. AID 686979; note: nearly all actives have a fitted effect of over 55% in size
#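 Cell growth measured by CellTiter-Glo luminescence after a minimum 48 h, 37 C compound exposure with 20 nM CPT in Tdp1-knockout DT40 cells stably expressing hTDP1, seeded 400/well; qHTS titration format.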
# ClpP mod: qHTS Assay for Activators of ClpP; purified B. subtilis ClpP, FRET peptide cleavage, 20 min; ATP-dependent Clp protease proteolytic subunit (Bacillus subtilis (strain 168)), P80244; Potency, µM (titrated, usually from 57.5 µM); 340,000 compounds, 1.9% hits; active = well fitted falling curve with a large enough effect; inconclusive = small, poorly fitted or top-dose-only effect; inactive = no such curve, though single readings can be large or run the other way; note: the source files actives as falling curves though it sought activators and does not explain the sign; nearly all actives have a fitted effect of over 65% in size
#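 Purified B. subtilis ClpP, 10 microg/mL final in Tris/HCl pH8 with KCl, BSA, glycerol and Tween-20, cleaved an Abz/nitrotyrosine-quenched decapeptide. Fluorescence (ex 320, em 430) was read at 0 and 20 min at room temperature. Delta was normalized to 5.8 microM ADEP and DMSO/no-enzyme controls.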
# Numbers stand for hits; 0 = inactive; ? = inconclusive; - = no result given; ! = a repeat was not active; [ ] = remark or other dose. Compounds with a hit are over-represented: about 17% of the library has one in this group of screens. Unless noted, calls come from the whole dose curve; as a rule, active = well fitted curve in the direction sought with a large enough effect; inconclusive = small, poorly fitted or top-dose-only effect, or another doubt; inactive = no such curve, though single readings can be large; an effect the other way counts as inactive or inconclusive.
SMILES,TDP1 cell noCPT,TDP1 inh,TDP1 cell CPT,ClpP mod
COc1ccc(-n2c(=O)cnc3cnc(N(C)C)nc32)cc1,?,-,23.1µM,-
Oc1ccc2c(c1)oc1cc(O)ccc12,?,0,?,31.6µM
O=C(N/N=C\C=C\c1ccco1)C1COc2ccccc2O1 (stereo unspecified),10µM,-,2.6µM,0
O=C(/C=C/Nc1cccc(C(F)(F)F)c1)c1ccc(Oc2ncccn2)cc1,23.1µM,0,?,0
NS(=O)(=O)c1cc([C@@]2(O)NC(=O)c3ccccc32)ccc1Cl,-,0[21 µM],-,-
CNc1nc2c(C)cccn2c(=O)c1C=NCc1ccccc1,0,0,0,0
Cc1ccc(NC(=O)C(=O)NCCc2c[nH]c3ccccc23)cc1C,0,0,0,-
CN(C(=O)COC(=O)CSc1ccc(C(N)=O)cc1[N+](=O)[O-])C1CCCCC1,0,0,0,0
Cc1cc(C)n(-c2ccc(C(=O)Nc3ccc(S(=O)(=O)NCc4ccco4)cc3)cc2)n1,18µM,0,18µM,0
Cc1c(C(=O)OCC2CCCO2)[nH]c2c1C(=O)CC(c1ccco1)C2 (stereo unspecified),3.66µM,?,3.66µM,0
C#CC(=O)CCC1CCCN1C(=O)OC(C)(C)C (stereo unspecified),?,0,15µM,0
COc1ccccc1OCC(=O)NCCSCc1ccccc1Cl,18.4µM,0,?,0
COc1ccc(NC(=O)CCc2nnc3n(Cc4ccccc4Cl)c(=O)c4ccccc4n23)cc1,3.3µM,0,3.3µM,0
O=C(Nc1ccc(Cl)cc1C(F)(F)F)c1cc(S(=O)(=O)N2CCOCC2)ccc1F,?,0,?,0
Cn1c(=O)c2c(nc(NCCc3ccccc3)n2Cc2ccc(Cl)cc2)n(C)c1=O,10µM,-,12µM,0
OC(CN(Cc1ccccc1)Cc1ccccc1)c1ccccc1 (stereo unspecified),18µM,-,16µM,-
CN(CC(=O)Nc1ccccc1Br)C(=O)c1ccncc1,0,0,0,0
CCOc1ccc(Cl)cc1S(=O)(=O)N1CCC(C(=O)NCc2ccncc2)CC1,0,0,0,-
C[C@H](NC(=O)c1ccc(C(C)(C)C)cc1)C(=O)N1CCN(C/C=C/c2ccccc2)CC1,21µM,0,?,0
O=C(NCC1CCCO1)C1CCCN(S(=O)(=O)c2cc(Cl)ccc2Cl)C1 (stereo unspecified),?,0,0,0
COc1cc2c(cc1OC)CN(C(=O)c1cccc([N+](=O)[O-])c1)CC2,?,0,25.9µM,0
CC12CC(NC(=O)N1Cc1ccccc1)c1ccccc1O2 (stereo unspecified),0,0,?,0
COc1cccc(Cn2c(=O)c(C)nc3cnc(N(C)C)nc32)c1,?,-,16.4µM,-
CCN(CC)S(=O)(=O)c1cccc(C(=O)NCC2CCCCC2)c1,21µM,-,?,0
COc1ccc(N2CCN(C(=O)C(C)n3c(=O)cc(C(F)(F)F)c4c(C)nn(C)c43)CC2)cc1 (stereo unspecified),11.6µM,0,11.6µM,0
SMILES,TDP1 cell noCPT,TDP1 inh,TDP1 cell CPT,ClpP mod
CCC1CN(C(=O)N2CCC(C(=O)NCc3ccco3)CC2)c2cc(C)ccc2O1 (stereo unspecified),18.4µM!,0,?,0
CC1=NN(C(=O)c2ccncc2)C(=O)C1N=Nc1ccc2ccccc2c1 (stereo unspecified),?,-,?,0
CCc1ccc(CNC(=O)c2cnc3sc(N4CCCC4)nn3c2=O)cc1,0,0,0,?
c1ccc2c(c1)COC(CNC1CCCCC1)OC2,0,0,0,0
CC(c1ccccc1)N1CC(C(=O)N2CCCC(C(N)=O)C2)CC1=O (stereo unspecified),0,0,0,0
COc1cc2c(cc1OC)CN(CC(=O)Nc1ccccc1C(=O)NC1CC1)CC2,0,0,0,0
O=C(c1ccco1)N1CCC[C@@]2(CCN(c3ccncc3)C2)C1,0,-,0,-
CCN(CC)CCCn1c(=S)[nH]c2ncccc2c1=O,0,0,0,32µM
CCOc1ccc(-c2nc(C#N)c(N3CCN(C)CC3)o2)cc1,0,0,0,?
Cc1cc(C)n2nc(SCC(=O)NC3(C#N)CCCCC3)nc2n1,0,-,0,0
CCCC(=O)Nc1nnc(SCc2cc(=O)n3cccc(C)c3n2)s1,0,0,0,0
O=C1C(=O)N(CCc2c[nH]c3ccccc23)C(c2cccnc2)/C1=C(/O)c1ccccc1 (stereo unspecified),-,0,-,-
Cc1nn(C)c(=O)c(N)c1-c1cc(-c2ccc(Cl)c(Cl)c2)n[nH]1,6.5µM,0,13µM,-
CCCCc1ccc2nc(NC(=O)OC)[nH]c2c1,0.057µM,0[21 µM],0.072µM,-
Cc1cc(C(=O)OCC(=O)c2ccc(Cl)c([N+](=O)[O-])c2)c2cccc(C)c2n1,?,0,?,0
CCOC(=O)C1=C(C)N=c2s/c(=C\c3ccc(OCC(=O)O)cc3)c(=O)n2C1c1ccccc1OC (stereo unspecified),0,-,0,0
CCCCC(=O)OCC(=O)Nc1ccc(C)c(F)c1,0,0,0,-
Cc1cccc(NC(c2ccccc2F)c2ccc3ccc(C)nc3c2O)n1 (stereo unspecified),23µM,0,?,0
COc1ccc2c(c1OC)CN(C)CCc1cc3c(cc1C(O)C2)OCO3 (stereo unspecified),?,0,?,0
CC1(C)CC(NC(=S)NCc2ccc3c(c2)OCO3)CC(C)(C)N1,-,0,-,-
CN1CCN(c2ncc3nc(-c4ccc(Cl)cc4)c(=O)n(CCC#N)c3n2)CC1,16µM,-,?,-
CC(=O)N1c2c(cc(Br)cc2S(=O)(=O)N2CCN(c3cccc(Cl)c3)CC2)CC1C (stereo unspecified),9.2µM,0,10µM,0
COc1ccccc1N1C(=O)c2ccccc2C1=O,-,0,-,-
COc1cccc(CNC(=O)C(=O)NCC2OCCCN2S(=O)(=O)c2cc(C)ccc2C)c1 (stereo unspecified),0,0,?,0
COc1ccc(-c2nc(C#N)c(N3CCCCCC3)o2)cc1OC,11µM,0,15µM,0
CC(NC(=O)c1cccnc1Sc1ccccc1)c1ccc(S(N)(=O)=O)cc1 (stereo unspecified),0,0,0,0
COc1ccc(NC(=O)NC2COc3ccccc3C2)cc1Cl (stereo unspecified),0,0,0,0
CCOc1ccc(-c2nc(C#N)c(N3CCCCCC3)o2)cc1,?,0,21µM,0
COc1cc(=O)n2c(c1C(=O)N(C)Cc1cscn1)CCN(C(=O)c1cccc(C)c1C)CC2,0,-,0,-
